High-throughput results (PubChem)
CYP2C19 inh = blockers of cytochrome P450 2C19 activity – biochemical, luminescence, ADME assay, primary screen; 21% of 96,000 active; CYP2C19 Supersomes, luciferin-H EGE luminescence, 30 min; inhibition, % at 5 µM;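 active = CYP2C19 inhibition above a set limit at 5 µM in the primary screen, cut at about 50% in these data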;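 note: plate controls were negative control wells for no effect and 2.5 mM tranylcypromine positive control for full effect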
Target sequence (P33261 whole entry, looked up): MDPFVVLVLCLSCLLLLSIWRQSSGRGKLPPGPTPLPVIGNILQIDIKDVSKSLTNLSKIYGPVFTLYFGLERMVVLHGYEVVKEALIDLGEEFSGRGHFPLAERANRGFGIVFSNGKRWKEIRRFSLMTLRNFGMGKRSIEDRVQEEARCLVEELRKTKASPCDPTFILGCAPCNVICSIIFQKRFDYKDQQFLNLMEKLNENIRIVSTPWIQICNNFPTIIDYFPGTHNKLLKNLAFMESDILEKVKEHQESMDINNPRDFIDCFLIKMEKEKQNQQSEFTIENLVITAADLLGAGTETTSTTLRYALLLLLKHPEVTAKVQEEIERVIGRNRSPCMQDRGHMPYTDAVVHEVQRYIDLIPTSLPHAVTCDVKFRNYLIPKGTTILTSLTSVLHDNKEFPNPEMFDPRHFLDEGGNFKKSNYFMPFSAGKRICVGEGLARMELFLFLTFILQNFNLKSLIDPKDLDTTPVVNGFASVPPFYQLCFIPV
Pyk2 oligo antag = antagonists of Pyk2 self-association, primary screen, Q293 cells, FERM NanoBiT luminescence, HTS | Protein-tyrosine kinase 2-beta (Homo sapiens), Q14289 | hits give low values | z-score (the deposit names both 25 µM and 10 µM) | 0.83% of 99,000 active;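 active = Z-score of -3 or lower, scaled per plate to the spread of control and sample wells; inactive = z-score above -3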;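 note: negative z-score means lost luminescence so less FERM oligomerization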
CYP2C9 activ = human CYP2C9 activators, primary screen, biochemical, luminescence; Cytochrome P450 2C9 (Homo sapiens), P11712; recombinant CYP2C9, luciferin-H conversion; hits give high values; factor 1 = untreated enzyme, 0 = blocked; activation factor at 5 µM; 1.4% of 96,000 active;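 active = activation factor of 2 or more for CYP2C9 at a 5 µM dose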;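 note: 0 = sulfaphenazole-blocked wells and 1 = vehicle-only wells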
CYP2C9 inhib = blockers of cytochrome P450 2C9 activity – biochemical, luminescence, ADME assay, primary screen; inhibition, % at 5 µM; CYP2C9 Supersomes, luciferin-H conversion; 20% of 96,000 active; P11712; AID 777, 2007;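 active = blocking of liver enzyme CYP2C9 beyond about 50% at 5 µM, limit read from the data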
CYP2C19 act = human CYP2C19 activators, primary screen, biochemical, luminescence. 96,000 tested, under 10 active. recombinant CYP2C19, luciferin-H EGE luminescence; hits give high values; 0 = fully inhibited enzyme, 1 = untreated enzyme. Cytochrome P450 2C19 (Homo sapiens), P33261. activation factor at 5 µM;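 active = activation factor of at least 2 at 5 µM in the primary screen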;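 note: 0 = wells with 2.5 mM tranylcypromine and 1 = vehicle-only wells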
* hit, by the source's call; / = not tested or not shown. This is a sample that favours compounds with a hit; in the whole collection about 28% have one here.

SMILES | CYP2C19 inh | Pyk2 oligo antag | CYP2C9 activ | CYP2C9 inhib | CYP2C19 act
O=C(Cc1cn2ccsc2n1)Nc1nc2c(s1)CCCC2 | 47 | 0.01 | 0.5 | 52* | 0.5
O=C(Cn1ncc2c(=O)oc3ccccc3c21)NCCCN1CCCC1=O | 80* | / | 0.9 | 11 | 0.2
CC(C)N(Cc1nc(-c2ccc(Cl)cc2)no1)C(=O)CN(C)S(=O)(=O)c1ccc(Cl)cc1 | 62* | 0.24 | 0.1 | 89* | 0.4
COc1ccc(CC(C(=O)Nc2cccc(F)c2)c2nn[nH]n2)c(OC)c1 (stereo unspecified) | 29 | 0.14 | 0.7 | 32 | 0.7
CN1/C(=C\C(=O)COC(=O)Cn2nnc(-c3ccccc3)n2)C(C)(C)c2ccccc21 | 12 | 0.7 | 0.3 | 74* | 0.9
CN(C)c1nccc(N(Cc2ccccc2)Cc2ccccc2)c1C#N | 27 | -2.2 | 0.4 | 65* | 0.7
N#Cc1cc2c(nc1SCC(=O)Nc1nccs1)CCCCC2 | 6 | 0.77 | 0.5 | 54* | 0.9
COC(=O)c1ccccc1NC(=S)NC(NC(=O)c1ccccc1[N+](=O)[O-])C(Cl)(Cl)Cl (stereo unspecified) | 94* | -0.43 | 0 | 97* | 0.1
Cc1ccc(C)c(NC(=O)C2CC(O)CN2C(=O)OC(C)(C)C)c1 (stereo unspecified) | 0 | -0.54 | 0.9 | 6 | 1
CCC(CCC(=O)Nc1cccc(C(=O)O)c1)C(=O)O (stereo unspecified) | / | -0.5 | / | / | /
O=c1c2cnn(-c3ccccc3)c2nc(-c2cccs2)n1-c1ccc(Br)cc1 | / | -1.6 | / | / | /
CCCCn1c(N)c(-c2nc3ccccc3s2)c2c([N+](=O)[O-])nn(CC)c(=O)c21 | -15 | -1.2 | 0.3 | 68* | 1.1
FC(F)(F)c1cnc(Sc2nnc(-c3cccs3)n2CC2CCCO2)c(Cl)c1 (stereo unspecified) | 89* | 0.45 | 1.1 | -7 | 0.1
N#Cc1nc(-c2ccc(Cl)cc2)oc1NCc1ccco1 | 14 | -0.71 | 0.1 | 85* | 0.9
O=c1c(Cc2ccc(Cl)cc2)c(O)ccn1Cc1cccc(Cl)c1 | 0 | -1.1 | 0.8 | 22 | 1
C=CCN(CC=C)S(=O)(=O)c1ccc(NC(=O)COc2ccccc2OC)cc1 | / | -0.4 | / | / | /
COc1cc(CSc2ncn[nH]2)c(OC)cc1CSc1ncn[nH]1 | 62* | -1.9 | 1 | -2 | 0.4
CC1Cc2ccccc2N1S(=O)(=O)c1cccs1 (stereo unspecified) | 81* | 0.16 | 1 | 4 | 0.2
CCNC(=O)C1CC(=O)N(Cc2ccc3c(c2)OCO3)C(=Nc2ccc(OCC)cc2)S1 (stereo unspecified) | -5 | -1.7 | 1.1 | -13 | 1.1
O=C(Nc1nc(-c2ccc(-c3ccccc3)cc2)cs1)C1CCCO1 (stereo unspecified) | 10 | 0.75 | 0.9 | 11 | 0.9
CC(C)C(c1nnnn1C1CCCC1)N1CCN(C(=O)c2ccco2)CC1 (stereo unspecified) | 5 | -0.74 | 0.5 | 50* | 1
CC(C)(C)OC(=O)CN1C(=O)C(Sc2n[nH]c(-c3ccccc3)n2)CCc2ccccc21 (stereo unspecified) | 69* | -1.5 | 0.4 | 55* | 0.3
CCCCN(CCCNC(=O)c1ccc2nc(N3CCOCC3)sc2c1)Cc1ccccc1 | 8 | 0.24 | 1 | 0 | 0.9
Cn1c2c(c(=O)n(C)c1=O)C(CC(=O)Nc1ccccc1)C(=O)N2 (stereo unspecified) | 40 | 0.27 | 0.7 | 26 | 0.6
CCN(CC)c1ccc(NC(=O)c2cccc(OC)c2)c(C)c1 | -3 | -1.3 | 2.5* | -150 | 1
SMILES | CYP2C19 inh | Pyk2 oligo antag | CYP2C9 activ | CYP2C9 inhib | CYP2C19 act
CNC(=O)c1sc(-c2ccc(Cl)cc2)nc1C | 10 | 1.8 | 1.2 | -17 | 0.9
CC(C)C(=O)NS(=O)(=O)c1ccc(N)cc1 | -18 | 2.6 | 1.1 | -12 | 1.2
Cc1cccn2c(=O)c(/C=N/O)c(N3CCCCC3)nc12 | -16 | -1.3 | 1 | -4 | 1.2
COc1cc(/C=C2\OC(=O)c3c(OC)cccc32)ccc1O | 97* | -1 | 0.1 | 95* | 0
Cc1occc1C(=O)N/N=C/c1cccs1 | 42 | 1.1 | 0.9 | 15 | 0.6
O=C(c1ccc(Br)o1)N1CCN(c2ccc3nnc(-c4ccc(F)cc4)n3n2)CC1 | 16 | / | 0.3 | 67* | 0.8
Cc1ccc2c(CN3CCN(Cc4ccc5c(c4)OCO5)CC3)cc(=O)oc2c1C | 14 | 0.91 | 1.1 | -7 | 0.9
Nc1nonc1-n1nnc(C(=O)O)c1-c1cccs1 | 10 | -0.04 | 0.2 | 84* | 0.9
COCC(=O)N1CCCN(c2nc3c(C)cccc3cc2C#N)CC1 | 64* | 0.39 | 1 | 5 | 0.4
COc1cc(NS(=O)(=O)N2CCCC2)cc(OC)c1OC | 32 | 0.38 | 1.2 | -17 | 0.7
